We go through 38 compounds from PubChem BioAssay (NCI).

The panel holds about 83,000 compounds, 20% with a hit somewhere; the sample as a whole holds those more often.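 Each cell line was grown in a 96-well plate and treated with one concentration of compound for 48 hours. Values below 10 were considered active.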 The source made the active and inactive calls.

The test system of this assay is MALME-3M melanoma. Nature of the assay: NCI-60 one-dose screen, 48 h (100 = growth as untreated, 0 = no growth, -100 = all killed). To be noted: 10 µM unless noted.
As for `COc1cc2[nH]c(C(=O)c3cc(OC)c(OC)c(OC)c3)c(N)c2cc1C#CC1CC1`, the growth is 52.4% (inactive). To `COc1cc2c(cc1OC)C(=O)/C(=C/c1cc(-c3ccc4c(c3)OCO4)n[nH]1)C2` belongs 43.7% (inactive).

Turning to `NS(=O)(=O)c1ccc(CCNC(=O)/C=C/c2ccc(Cl)cc2)cc1`, the growth is 90.4% (inactive). As for `C/C(=N/NC(N)=S)C(=O)O`, the growth was 102% (inactive). The same measure for `Cc1ccc(-c2ccc(Nc3ccccc3)nn2)cc1S(N)(=O)=O`: 73.5% (inactive). To `CCC(c1ccc(OC)cc1)C(CC)c1ccc(O)c(CN2CCCCC2)c1` (stereo not drawn) belongs 28.1% (inactive); to `COc1cc(-c2cc(-c3nc4ccc(F)cc4[nH]3)[nH]n2)cc(OC)c1OC`, 7.29% (active).

For `COc1cccc(NC(=O)c2sc3nc4c(cc3c2N)C(=O)CCC4)c1`, the growth is 50.1% (inactive). For the compound `NC1(N)C=CC2=C(C=C1)C1(N)C3=C(C=CC(N)(N)C=C3)N2C2(N)C3=C(C=CC(N)(N)C=C3)N1C1=C2C=CC(N)(N)C=C1`, the growth was 103% (inactive). `COc1ccc(-c2nc3ccccn3c2-c2nc3ccc(Cl)cc3[nH]2)cc1`: the growth was 109% (inactive). Take `O=c1c(CNc2ccc(S(=O)(=O)Nc3nccs3)cc2)coc2ccccc12`: the growth is 99.7% (inactive). Regarding `CN1CCN(c2nc(-c3cccc4ccccc34)nc3sc4c(c23)CCCCCC4)CC1`, the growth was 81.3% (inactive). With `COc1ccc2nc(-c3cc(-c4cc(OC)c(OC)c(OC)c4)n[nH]3)[nH]c2c1`, the growth was -40.4% (active). Regarding `COc1cccc(-c2nn(-c3ccccc3)cc2-c2ccnc(NCCNS(=O)(=O)c3ccc(Cl)cc3)c2)c1`, the growth is 50.3% (inactive). The same measure for `O=S(=O)(NCCNc1cc(-c2cn(-c3ccccc3)nc2-c2cccc(O)c2)ccn1)c1ccc(C(F)(F)F)cc1`: 60.2% (inactive); for `Cc1cc(C)c(NC(=O)c2sc3nc4c(cc3c2N)CCCC4)c(C)c1`: 44.7% (inactive). The same measure for `C/C(=N\Nc1cc(C)c2ccccc2n1)c1ccccn1`: -77.9% (active).

As to `C=C1C(=O)O[C@H]2[C@H]1CC/C(Cn1cc(-c3ccc(OC)cc3)nn1)=C\CC[C@@]1(C)O[C@@H]21`, the growth is -62.3% (active). Regarding `COC(=O)[C@]12CC[C@@H](C)[C@H](C)[C@@H]1C1=CC[C@@H]3[C@@]4(C)C[C@@H](OC(C)=O)[C@H](OC(C)=O)[C@@](C)(COC(C)=O)[C@@H]4[C@H](O)C[C@@]3(C)[C@]1(C)CC2`, the growth was 5.25% (active). Take `COc1cccc(-c2nn(-c3ccccc3)cc2-c2ccnc(NCCCNS(=O)(=O)c3ccc(Cl)cc3)c2)c1`: the growth was 74.6% (inactive).

For `O=c1c(CNc2ccc(S(=O)(=O)Nc3ncccn3)cc2)coc2ccccc12`, the growth is 94% (inactive). As to `COc1ccc(-c2cc(/C=C/C(=O)c3ccc(OC)c(OC)c3)[nH]n2)cc1`, the growth is 63.1% (inactive). In the case of `C#Cc1cc2c(N)c(C(=O)c3cc(OC)c(OC)c(OC)c3)[nH]c2cc1OC`, the growth was 25.7% (inactive). As for `O=S(=O)(NCCNc1cc(-c2cn(-c3ccccc3)nc2-c2cccc(O)c2)ccn1)c1ccc(F)cc1`, the growth was 14.5% (inactive). The same measure for `c1ccc2[nH]c(-c3cc(-c4ccc5c(c4)OCO5)n[nH]3)nc2c1`: 38.2% (inactive). With `COc1cccc(-c2nn(-c3ccccc3)cc2-c2ccnc(NCCCNS(=O)(=O)c3cccc(F)c3)c2)c1`, the growth was 35.1% (inactive).

On to `COc1cc(-c2cc(-c3nc4cc(Cl)c(Cl)cc4[nH]3)[nH]n2)cc(OC)c1OC`, for which the growth was 46.4% (inactive). For the compound `Oc1cc(/C=C/c2nc(N3CCOCC3)c3cc(Cl)c(Cl)cc3n2)cc(O)c1O`, the growth was 107% (inactive). `Cc1cc(Nc2ccc(F)cc2)nc(N2CCN(c3ccnc4cc(Cl)ccc34)CC2)n1`: the growth was 12.7% (inactive). In the case of `COc1ccc(/C=C/C(=O)NCC(C)O)cc1` (stereo not drawn), the growth is 101% (inactive). Take `COc1ccc(-c2cc(/C=C/C(=O)c3ccc(N)cc3)[nH]n2)cc1`: the growth was 54.3% (inactive). The same measure for `CSc1ccc(N(C)c2nc(C)nc3c2CCC3)cc1`: 92.8% (inactive); for `OCCNc1nc(Nc2ccc(Cl)c(Cl)c2)nc2ccccc12`: 31.1% (inactive); for `COc1cc(-c2cc(-c3nc4ccccc4[nH]3)[nH]n2)cc(OC)c1OC`: 28% (inactive).

Consider `O=C1CCN2C(=O)Nc3ccccc3C2C1` (stereo not drawn), for which the growth was 87.4% (inactive). Turning to `Cc1[c-]onc1C.Cc1[c-]onc1C.[Ag].[Ag].[NH-]S(=O)(=O)c1ccc(N=Nc2cc(N=Nc3ccc(S([NH-])(=O)=O)cc3)c3c(NC(=O)C(Cl)Cl)cccc3c2OC(=O)C(Cl)Cl)cc1`, the growth is 7.7% (active).

As for `Clc1ccc(Cn2cc(-c3nc4ccc(Br)nc4n3Cc3ccc(Cl)cc3)c3cccnc32)cc1`, the growth was 92.4% (inactive). Regarding `COC(=O)[C@]12CC[C@@H](C)[C@H](C)[C@@H]1C1=CC[C@@H]3[C@@]4(C)C[C@@H](OC(C)=O)[C@H](O)[C@@](C)(COC(C)=O)[C@@H]4[C@H](O)C[C@@]3(C)[C@]1(C)CC2`, the growth is -70.5% (active).
